The text below walks through data of PubChem BioAssay (EPA / NIEHS).

The nature of experiment [1]: ATG_GLI_CIS: Attagene CIS-FACTORIAL HepG2 Assay for human Zinc Finger Protein GLI1 (AID 2282945). The following applies: HepG2, Attagene cis-factorial reporter mRNA, GLI element; actives raise or lower the signal. In outline: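 Bidirectional curve fits relative to DMSO, using reporter mRNA levels from RT-PCR plus capillary electrophoresis. Cells were HepG2 transiently carrying cis-regulated reporter constructs, harvested 24 h after dosing.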

A short description of experiment [2]: ATG_ISRE_CIS: Attagene CIS-FACTORIAL HepG2 Assay for human Interferon Regulatory Factor 1 (IRF1) binding to an Interferon-Stimulated Response Element (ISRE) (AID 2282948). Conditions: HepG2 ISRE cis-reporter (Attagene), mRNA transcription readout; actives raise or lower the signal. An outline of the steps: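 Transiently transfected HepG2 cells carrying cis-element reporter units, dosed 24 hours. Reporter mRNA quantified by RT-PCR, fluorescent primer extension, HpaI digestion and capillary electrophoresis. Bidirectional fitting relative to DMSO.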

Experiment [3] can be described thus: ATG_M_06_CIS: Attagene CIS-FACTORIAL HepG2 Assay for M06 Transcription Factor (Internal Marker) (AID 2282950). The following applies: HepG2 Attagene CIS-FACTORIAL M06 internal marker reporter; actives raise or lower the signal. In outline: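 Internal background marker within multiplexed cis-reporter HepG2 system. Cells transiently transfected, dosed 24 h; reporter mRNA measured by RT-PCR, HpaI digestion and capillary electrophoresis. Bidirectional fit relative to DMSO.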

Experiment [4] addresses Hypoxia-inducible factor 1-alpha (Homo sapiens) (UniProt Q16665). In words: ATG_HIF1a_CIS: Attagene CIS-FACTORIAL HepG2 Assay for human Hypoxia Inducible Factor 1 (HIF1A) (AID 2282951). The following applies: HepG2 Attagene cis-factorial HIF1a reporter transcription; actives raise or lower the signal. In outline: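 HepG2, transient cis-reporter library, 24 h dosing. RNA → RT (oligo dT) → PCR → 6-FAM primer extension → HpaI → CE. Bidirectional curve fit vs DMSO.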

Experiment [5] concerns the target Hepatocyte nuclear factor 6 (Homo sapiens) (UniProt Q9UBC0). In words: ATG_HNF6_CIS: Attagene CIS-FACTORIAL HepG2 Assay for human Hepatocyte Nuclear Factor 6 (HNF6) (AID 2282952). The following applies: HepG2 Attagene cis-factorial HNF6 reporter transcription; actives raise or lower the signal. An outline of the steps: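 HepG2 cells transiently transfected with cis-element-driven multiplexed reporter units measuring endogenous transcription factor activity. After 24 h exposure, reporter mRNA quantified by RT-PCR, FAM-labelled fragments and capillary electrophoresis; bidirectional fitting versus DMSO.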

Experiment [6] concerns the target Heat shock factor protein 1 (Homo sapiens) (UniProt Q00613). In words: ATG_HSE_CIS: Attagene CIS-FACTORIAL HepG2 Assay for human Heat Shock Transcription Factor 1 (HSE) (AID 2282953). The following applies: HepG2 HSE cis-reporter, Attagene RNA transcription; actives raise or lower the signal. In outline: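 HepG2 cells transfected with cis-promoter reporter units sensing endogenous transcription factor activity; reporter mRNA quantified 24 h post-dose by RT-PCR and capillary electrophoresis of 6-FAM-labelled products. Bidirectional fitting against DMSO.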

Experiment [7] can be described thus: ATG_MRE_CIS: Attagene CIS-FACTORIAL HepG2 Assay for human Metal Responsive Element (MRE) (AID 2282954). The following applies: HepG2 MRE cis-reporter transcription, Attagene multiplex; actives raise or lower the signal. In outline: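 After a 24 h chemical exposure, transiently transfected HepG2 cells yield RNA whose reporter sequences are amplified, FAM-labelled and sized by capillary electrophoresis. Curves are fitted bidirectionally relative to DMSO.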

Experiment [8] can be described thus: ATG_PBREM_CIS: Attagene CIS-FACTORIAL HepG2 Assay for human Phenobarbital-responsive Enhancer Module (PBREM) (AID 2282955). Conditions: HepG2 PBREM cis-reporter, Attagene multiplexed transcription; actives raise or lower the signal. In outline:
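HepG2, transient MRTU transfection, 24 h dosing; RNA → oligo(dT) RT → PCR → 6-FAM extension → HpaI → CE. Bidirectional fit vs DMSO.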

The target of experiment [9] is Paired box protein Pax-6 (Homo sapiens) (UniProt P26367). In words: ATG_Pax6_CIS: Attagene CIS-FACTORIAL HepG2 Assay for human Paired Box 6 (PAX6) (AID 2282956). Conditions: HepG2 CIS-FACTORIAL PAX6 reporter transcription, RNA readout; actives raise or lower the signal. In outline: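 HepG2 cells transiently transfected with cis-promoter-driven multiplexed reporter units sensing endogenous transcription factor activity; 24 h chemical exposure. Reporter mRNA quantified by RT-PCR, 6-FAM labelling, HpaI digestion and capillary electrophoresis; bidirectional fit versus DMSO baseline.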
Sequence of Paired box protein Pax-6 (Homo sapiens) (P26367 whole entry, looked up): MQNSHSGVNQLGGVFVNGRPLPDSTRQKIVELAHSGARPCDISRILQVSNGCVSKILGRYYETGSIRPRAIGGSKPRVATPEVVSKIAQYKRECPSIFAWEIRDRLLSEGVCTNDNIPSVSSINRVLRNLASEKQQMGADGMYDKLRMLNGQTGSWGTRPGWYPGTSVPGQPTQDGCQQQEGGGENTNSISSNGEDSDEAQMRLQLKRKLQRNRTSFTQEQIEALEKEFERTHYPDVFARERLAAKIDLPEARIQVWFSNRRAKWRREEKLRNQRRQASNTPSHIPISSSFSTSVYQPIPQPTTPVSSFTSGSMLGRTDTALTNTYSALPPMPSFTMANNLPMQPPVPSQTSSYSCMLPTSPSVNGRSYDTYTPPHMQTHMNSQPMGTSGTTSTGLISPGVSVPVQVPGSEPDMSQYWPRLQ

Experiment [10] in a line: ATG_PXRE_CIS: Attagene CIS-FACTORIAL HepG2 Assay for human Pregnane X Receptor Element (PXRE) (AID 2282957). Conditions: HepG2 Attagene CIS-FACTORIAL PXRE reporter, mRNA; actives raise or lower the signal. In outline:
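HepG2 cells transiently transfected with cis-element-driven multiplexed reporter units; after 24 h chemical exposure, reporter mRNA measured by RT-PCR, 6-FAM labelling, HpaI digestion and capillary electrophoresis. Bidirectional fitting relative to DMSO.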

Experiment [11] is described as follows: ATG_PPRE_CIS: Attagene CIS-FACTORIAL HepG2 Assay for human Peroxisome Proliferator-activated Response Element (PPRE) (AID 2282958). Conditions: HepG2 PPRE cis-element reporter, Attagene transcription factor profiling; actives raise or lower the signal. In outline: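 Transcript-level reporter induction in transfected HepG2 cells after 24 h chemical exposure, quantified by fluorescence from RT-PCR products separated by capillary electrophoresis.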

Experiment [12] has as its target Transcription factor Sp1 (Homo sapiens) (UniProt P08047). In words: ATG_Sp1_CIS: Attagene CIS-FACTORIAL HepG2 Assay for human Specificity Protein 1 (Sp1) (AID 2282961). The following applies: HepG2 Sp1 cis-reporter transcription, actives raise or lower the signal. In outline: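 Measures mRNA induction of an Sp1-linked reporter in HepG2 cells 24 h post-dosing. Multiplexed reporters read by RT-PCR and capillary electrophoresis; DMSO serves as negative control and baseline.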

Experiment [13] is described as follows: ATG_SREBP_CIS: Attagene CIS-FACTORIAL HepG2 Assay for human Sterol Regulatory Element Binding (SREBP) (AID 2282962). The following applies: HepG2 Attagene cis-factorial SREBP reporter, mRNA; actives raise or lower the signal. An outline of the steps: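 HepG2 cells transiently transfected with multiplexed cis-promoter reporter units sensing endogenous transcription factors; reporter mRNA measured 24 h after dosing by RT-PCR, 6-FAM labeling, HpaI digestion and capillary electrophoresis. Bidirectional fit versus DMSO.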

Experiment [14] deals with Signal transducer and activator of transcription 3 (Homo sapiens) (UniProt P40763). Nature of the experiment: ATG_STAT3_CIS: Attagene CIS-FACTORIAL HepG2 Assay for human Signal Transducer and Activator of Transcription 3 (STAT3) (AID 2282963). The following applies: HepG2, Attagene cis-factorial STAT3 reporter transcription; actives raise or lower the signal. An outline of the steps: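 After a 24 h compound incubation, total RNA from MRTU-transfected HepG2 cells was converted to cDNA and reporter sequences PCR-amplified, labelled and profiled by capillary electrophoresis. Gain and loss of signal were referenced to DMSO.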
Sequence of Signal transducer and activator of transcription 3 (Homo sapiens) (P40763 whole entry, looked up): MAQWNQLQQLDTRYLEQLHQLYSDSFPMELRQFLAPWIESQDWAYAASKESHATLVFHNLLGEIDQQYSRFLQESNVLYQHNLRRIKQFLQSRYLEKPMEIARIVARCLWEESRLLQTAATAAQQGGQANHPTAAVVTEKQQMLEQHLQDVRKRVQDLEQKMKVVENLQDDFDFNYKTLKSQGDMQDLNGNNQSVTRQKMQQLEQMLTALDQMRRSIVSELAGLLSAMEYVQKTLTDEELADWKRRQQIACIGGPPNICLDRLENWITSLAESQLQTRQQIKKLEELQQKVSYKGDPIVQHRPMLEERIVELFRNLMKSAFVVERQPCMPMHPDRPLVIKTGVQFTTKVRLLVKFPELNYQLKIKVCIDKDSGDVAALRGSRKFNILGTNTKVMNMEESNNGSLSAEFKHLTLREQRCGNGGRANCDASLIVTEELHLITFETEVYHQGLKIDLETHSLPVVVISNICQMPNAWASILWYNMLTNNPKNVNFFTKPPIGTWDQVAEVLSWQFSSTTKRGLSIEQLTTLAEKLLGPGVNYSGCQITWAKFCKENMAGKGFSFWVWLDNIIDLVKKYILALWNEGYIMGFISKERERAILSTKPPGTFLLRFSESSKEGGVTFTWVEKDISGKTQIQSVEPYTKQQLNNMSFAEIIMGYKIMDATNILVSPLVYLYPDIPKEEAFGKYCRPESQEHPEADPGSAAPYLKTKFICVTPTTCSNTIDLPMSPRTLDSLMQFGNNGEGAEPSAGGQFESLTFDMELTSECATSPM

Experiment [15] in a line: ATG_TA_CIS: Attagene CIS-FACTORIAL HepG2 Assay for human TA Basal Promoter (AID 2282964). Conditions: HepG2 Attagene CIS-factorial TA basal promoter reporter; actives raise or lower the signal. In outline: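 HepG2 cells transiently transfected with multiple reporter units under cis promoter elements, reporting endogenous transcription factor activity; this endpoint tracks the TA basal promoter as background control. Reporter mRNA after 24 h dosing measured by RT-PCR/capillary electrophoresis; bidirectional fits versus DMSO.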

The nature of experiment [16]: ATG_GRE_CIS: Attagene CIS-FACTORIAL HepG2 Assay for human Glucocorticoid Response Elements (GRE) (AID 2282947). Conditions: HepG2 GRE cis-reporter, Attagene multiplex mRNA; actives raise or lower the signal. An outline of the steps:
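Assay uses human hepatoma HepG2 cells transfected with cis-promoter reporter units, exposed 24 h. mRNA from reporters detected by RT-PCR plus capillary electrophoresis; DMSO serves as negative control and baseline.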

A short description of experiment [17]: ATG_M_32_CIS: Attagene CIS-FACTORIAL HepG2 Assay for M32 Transcription Factor (Internal Marker) (AID 2282949).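 Note: background control marker of the multiplexed CIS panel rather than a real target.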 The following applies: HepG2 Attagene cis-factorial M32 reporter, mRNA; actives raise or lower the signal. In outline: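 Internal background marker read-out: RT-PCR/capillary electrophoresis fluorescence of reporter transcripts from transiently transfected HepG2 cells after 24 h chemical exposure. Activity fitted bidirectionally relative to DMSO negative control.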

Experiment [18] can be described thus: ATG_Sox_CIS: Attagene CIS-FACTORIAL HepG2 Assay for human SRY-box transcription factor (SOX) (AID 2282960). The following applies: HepG2 Attagene cis-factorial SOX reporter, mRNA; actives raise or lower the signal. In outline:
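Cells were transfected with reporter constructs under cis-regulatory promoters, then exposed to chemicals for 24 h. Reporter transcripts were quantified by fluorescence after RT-PCR and capillary electrophoresis; activity was fitted in both directions against DMSO.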

Each structure is given as a SMILES string. Active and inactive are the calls of the source. Rule for the calls: active = hit-call score of the fitted dose curve at least 0.9, where 1 is the maximum; inactive = score below 0.9.

Sequence of Heat shock factor protein 1 (Homo sapiens) (Q00613 whole entry, looked up): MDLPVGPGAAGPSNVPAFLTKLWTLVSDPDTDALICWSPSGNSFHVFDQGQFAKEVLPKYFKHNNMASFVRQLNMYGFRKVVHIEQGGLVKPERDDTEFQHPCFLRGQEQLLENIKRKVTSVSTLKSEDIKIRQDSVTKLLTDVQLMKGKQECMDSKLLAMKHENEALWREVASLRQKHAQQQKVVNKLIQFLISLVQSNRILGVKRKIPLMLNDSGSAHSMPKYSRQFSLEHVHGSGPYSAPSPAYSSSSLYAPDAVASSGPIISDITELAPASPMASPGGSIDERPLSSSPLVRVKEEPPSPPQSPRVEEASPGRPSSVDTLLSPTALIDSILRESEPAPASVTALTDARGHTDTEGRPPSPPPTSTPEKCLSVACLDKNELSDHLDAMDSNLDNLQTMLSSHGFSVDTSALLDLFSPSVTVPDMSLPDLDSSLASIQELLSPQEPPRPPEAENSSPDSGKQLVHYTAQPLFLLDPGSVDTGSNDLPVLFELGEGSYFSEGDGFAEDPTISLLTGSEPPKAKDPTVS
Sequence of Transcription factor Sp1 (Homo sapiens) (P08047 whole entry, looked up): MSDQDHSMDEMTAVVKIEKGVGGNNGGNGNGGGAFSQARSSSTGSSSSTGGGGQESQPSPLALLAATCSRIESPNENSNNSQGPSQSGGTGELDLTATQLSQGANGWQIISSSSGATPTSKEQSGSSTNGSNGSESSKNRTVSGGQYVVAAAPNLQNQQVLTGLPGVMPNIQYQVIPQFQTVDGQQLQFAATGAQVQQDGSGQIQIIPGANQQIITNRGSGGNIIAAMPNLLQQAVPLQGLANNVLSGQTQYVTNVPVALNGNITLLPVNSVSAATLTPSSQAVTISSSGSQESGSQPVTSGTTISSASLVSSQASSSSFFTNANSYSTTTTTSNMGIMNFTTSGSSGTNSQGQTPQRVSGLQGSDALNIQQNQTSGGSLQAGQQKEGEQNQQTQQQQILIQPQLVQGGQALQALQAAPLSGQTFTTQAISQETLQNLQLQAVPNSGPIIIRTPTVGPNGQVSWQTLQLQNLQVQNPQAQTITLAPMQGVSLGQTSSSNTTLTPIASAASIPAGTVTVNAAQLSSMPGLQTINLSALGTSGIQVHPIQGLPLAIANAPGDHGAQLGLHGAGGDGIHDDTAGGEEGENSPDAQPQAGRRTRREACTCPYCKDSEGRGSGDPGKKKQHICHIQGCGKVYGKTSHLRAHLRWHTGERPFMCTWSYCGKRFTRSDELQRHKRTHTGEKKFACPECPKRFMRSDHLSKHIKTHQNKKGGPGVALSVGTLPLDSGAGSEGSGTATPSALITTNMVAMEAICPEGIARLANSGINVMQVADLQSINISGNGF
Sequence of Hypoxia-inducible factor 1-alpha (Homo sapiens) (Q16665 whole entry, looked up): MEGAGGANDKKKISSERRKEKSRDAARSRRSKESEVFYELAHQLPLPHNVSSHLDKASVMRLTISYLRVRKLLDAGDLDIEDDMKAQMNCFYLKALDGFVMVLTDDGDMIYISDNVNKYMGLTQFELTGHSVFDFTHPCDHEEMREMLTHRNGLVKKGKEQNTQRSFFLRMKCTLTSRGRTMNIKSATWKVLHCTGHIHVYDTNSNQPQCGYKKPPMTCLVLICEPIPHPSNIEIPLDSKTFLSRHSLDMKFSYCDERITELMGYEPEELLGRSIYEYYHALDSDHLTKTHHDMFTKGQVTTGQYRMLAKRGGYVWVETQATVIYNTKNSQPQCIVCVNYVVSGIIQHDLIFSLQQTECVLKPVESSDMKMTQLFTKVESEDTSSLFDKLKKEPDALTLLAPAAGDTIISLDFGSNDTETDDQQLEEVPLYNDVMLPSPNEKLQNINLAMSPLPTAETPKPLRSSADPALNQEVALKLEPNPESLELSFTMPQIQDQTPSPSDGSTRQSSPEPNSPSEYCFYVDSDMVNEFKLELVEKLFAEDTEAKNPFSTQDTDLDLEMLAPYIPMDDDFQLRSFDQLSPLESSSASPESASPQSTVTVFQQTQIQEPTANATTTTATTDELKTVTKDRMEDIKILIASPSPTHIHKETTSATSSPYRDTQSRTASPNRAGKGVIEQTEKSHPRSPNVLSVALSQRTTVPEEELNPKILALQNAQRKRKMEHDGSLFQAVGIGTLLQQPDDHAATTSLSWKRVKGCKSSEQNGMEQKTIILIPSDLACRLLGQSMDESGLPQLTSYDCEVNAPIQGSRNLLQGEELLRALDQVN
Sequence of Hepatocyte nuclear factor 6 (Homo sapiens) (Q9UBC0 whole entry, looked up, the tested form may be a part): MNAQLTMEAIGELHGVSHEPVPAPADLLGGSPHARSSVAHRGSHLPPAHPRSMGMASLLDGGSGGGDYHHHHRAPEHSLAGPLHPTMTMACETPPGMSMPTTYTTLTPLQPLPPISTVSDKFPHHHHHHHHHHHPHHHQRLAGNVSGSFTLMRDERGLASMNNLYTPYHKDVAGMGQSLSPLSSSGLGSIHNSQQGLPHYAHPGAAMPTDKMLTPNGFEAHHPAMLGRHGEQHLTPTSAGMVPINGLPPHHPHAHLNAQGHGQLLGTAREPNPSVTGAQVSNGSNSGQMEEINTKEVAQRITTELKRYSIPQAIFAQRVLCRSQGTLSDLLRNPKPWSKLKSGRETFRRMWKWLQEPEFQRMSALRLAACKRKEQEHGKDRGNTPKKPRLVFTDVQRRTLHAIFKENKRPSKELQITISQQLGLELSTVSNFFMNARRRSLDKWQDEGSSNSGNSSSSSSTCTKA

Usually AC50 stands for the concentration at which the activity in the assay is half-maximal. As for `Cc1cccc([N+](=O)[O-])c1C`, the molecule was classed as inactive in [1], in experiment [2], in [3], in experiment [4], in experiment [5] and in experiment [6]. The molecule was called inactive in experiment [7], in experiment [8], in [9], in experiment [11], in [12] and in experiment [13]. Further, the result in experiment [14] and in experiment [15] was inactive. The concentration at half-maximal activity (AC50) in experiment [10] was 27.1 µM (active).
`CNCc1cc(F)ccc1Oc1ccc(Cl)c(Cl)c1`: the call in experiment [1], in experiment [16], in experiment [2], in [17], in experiment [3] and in [4] was inactive. In addition, the call in experiment [5], in [6], in experiment [7], in experiment [9], in experiment [11] and in experiment [18] was inactive. For the same molecule, the result in experiment [12], in [13], in experiment [14] and in experiment [15] was inactive. Further, the AC50 in experiment [10] was 7.83 µM (active).
Consider `NCCO`, for which the molecule was classed as inactive in experiment [1], in [16], in experiment [2], in experiment [17], in [3] and in [4]. In addition, the call in experiment [5], in [6], in [7], in [9], in [10] and in experiment [18] was inactive. Moreover, the result in experiment [12], in [13], in [14] and in [15] was inactive.
Regarding `C=CCc1ccc(O)c(OC)c1`, the molecule was called inactive in experiment [1], in experiment [2], in experiment [3], in [4], in experiment [5] and in experiment [6]. In addition, the result in [7], in experiment [8], in [9], in experiment [10], in [11] and in experiment [18] was inactive. For the same molecule, the outcome in experiment [12], in experiment [13], in [14] and in experiment [15] was inactive.
Take `CC=Cc1ccc(O)c(OC)c1`: the outcome in experiment [1], in experiment [2], in experiment [3], in experiment [4], in [5] and in [6] was inactive. Also, the molecule was classed as inactive in experiment [7], in [8], in experiment [9], in experiment [11], in [18] and in experiment [12]. For the same molecule, the molecule was classed as inactive in experiment [13], in experiment [14] and in [15]. Also, the AC50 in [10] was 26.1 µM (active).
`Clc1cc(Cl)c(Cl)cc1Cl`: the molecule was classed as inactive in [1], in experiment [16], in experiment [2], in experiment [3], in experiment [4] and in experiment [5]. For the same molecule, the outcome in [6], in [7], in experiment [9], in experiment [10], in [11] and in experiment [18] was inactive. Also, the molecule was called inactive in experiment [12], in experiment [13], in [14] and in experiment [15].
Regarding `Cc1ccc(C)c(O)c1C`, the molecule was classed as inactive in [1], in experiment [16], in [2], in experiment [3], in experiment [4] and in [5]. Further, the molecule was classed as inactive in experiment [6], in [7], in experiment [8], in experiment [9], in experiment [10] and in [11]. Also, the outcome in experiment [18], in experiment [12], in experiment [13], in experiment [14] and in experiment [15] was inactive.
